The nature of experiment [1]: Cell Viability - HepG2 (AID 433; calls by dose curve;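 note: potency is the fitted concentration of half-maximal effect; cells exposed to compound for 40 hours; potency for ATP loss meaning cytotoxicity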). Conditions: qHTS. The gist of the method:
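HepG2 hepatocellular carcinoma cells (1500/well) were treated with compounds for 40 h at 37 °C in complete medium; intracellular ATP was read by CellTiter-Glo luminescence. Data were normalized to DMSO and 100 uM tamoxifen, and AC50 came from Hill fits.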
(In general: qHTS replaces the single test concentration by a dilution series.)

Experiment [2] can be described thus: Cell Viability - SH-SY5Y (AID 544).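 Note: cells exposed to compound for 40 hours; nearly all actives have a fitted effect of over 55% in size.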 Note: potency is the fitted concentration of half-maximal effect. The settings on record: SH-SY5Y neuroblastoma cell viability; viability change, negative = cytotoxic: at 92.2 µM (top of the series). In a few lines:
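Cytotoxicity measured via ATP-dependent luciferase luminescence (CellTiter-Glo) following 40 h, 37 °C exposure of 1500 SH-SY5Y cells per well. Concentration-response data were fitted with the standard Hill equation to give AC50.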

The nature of experiment [3]: Cellular Toxicity (caspase-3) HepG2 (AID 654).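 Note: cells exposed to compound for 16 hours before reading; 0% = DMSO alone and 100% = caspase signal from 100 µM tamoxifen.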 Conditions: HepG2 caspase-3 activation, luminescence, 0% = DMSO only, 100% = tamoxifen; series mostly up to 92.2 µM. In a few lines:
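Caspase 3/7 activation is measured as a luminescence increase (aminoluciferin substrate) after 16 h compound exposure of human hepatocarcinoma HepG2 cells. AC50 values are Hill fits, scaled between DMSO baseline and 100 uM tamoxifen stimulation.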

The nature of experiment [4]: Cellular Toxicity (caspase-3) HUV-EC-C (AID 656). The settings on record: HUV-EC-C cells, caspase-3 activation (apoptosis), vehicle = 0, 100 µM tamoxifen = 100%; series mostly up to 92.2 µM. The gist of the method: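 HUV-EC-C endothelial cells, 1000/well, were pre-incubated 5 hr at 37°C, then exposed to compounds for 16 hr at 37°C. Caspase-Glo 3/7 luminescence was read after 20 min at room temperature. AC50 came from Hill fits, normalized to DMSO and 100 uM tamoxifen.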

A short description of experiment [5]: Cellular Toxicity (caspase-3) Mesangial (AID 660).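 Note: combined caspase 3 and 7 activity read by Caspase-Glo luminescence; cells exposed to compound for 16 h before the caspase read.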 The settings on record: mesangial cells, normalized: DMSO 0%, 100 µM tamoxifen 100%; series mostly up to 91.7 µM. In a few lines:
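Caspase 3/7 activation measured by Caspase-Glo 3/7 luminescence (20 min, room temperature) following 16 h exposure of mesangial cells (1000/well); AC50 from Hill-equation fit, normalized to DMSO and 100 uM tamoxifen.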

Experiment [6] is described as follows: Cellular Toxicity (caspase-3) SK-N-SH (AID 661).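 Note: 0% = DMSO basal and 100% = 10 µM staurosporine.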 Conditions: SK-N-SH caspase-3 activation, qHTS; series mostly up to 91.7 µM. The gist of the method:
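Caspase 3/7 activation was read by luminogenic substrate cleavage after 16 hour treatment of SK-N-SH cells. Signal was scaled between DMSO and 10 uM staurosporine, and concentration-response data were fitted with the Hill equation for AC50.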

Experiment [7] is described as follows: Cellular Toxicity (caspase-3) NIH 3T3 (AID 666).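 Note: caspase signal read after 16 h compound exposure; 0% = DMSO basal and 100% = 100 µM tamoxifen stimulation.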 Conditions: NIH 3T3 caspase-3 activation, apoptosis/toxicity; series mostly up to 92.2 µM. The gist of the method: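 Caspase-Glo 3/7 luminescence reported caspase activation in 1000 NIH 3T3 cells/well after 16 h compound exposure at 37 C. DMSO set basal and 100 uM tamoxifen set 100% stimulation; concentration-response modeled with the Hill equation for AC50.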

Experiment [8] in a line: Cell Viability - LYMP2-023 (AID 975).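 Note: cells exposed to compound for 24 hours at 37 °C; nearly all actives have a fitted effect of over 55% in size.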 Note: potency is the fitted concentration of half-maximal effect. Conditions: LYMP2-023 lymphoblastoid cell viability; series mostly up to 92.2 µM. In a few lines:
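Intracellular ATP, read by CellTiter-Glo luminescence, reports viability after 24 hr compound exposure at 37 C. 2500 lymphoblastoid cells/well (LYMP2-023) seeded 5 hr beforehand; Hill fits give AC50; positive control tetraoctylammonium bromide.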

The nature of experiment [9]: Cell Viability - LYMP2-014 (AID 983). Note: nearly all actives have a fitted effect of over 50% in size. Note: potency is the fitted concentration of half-maximal effect. Conditions: LYMP2-014 lymphoblastoid cells, viability qHTS; series mostly up to 92.2 µM. The gist of the method: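 Intracellular ATP loss, read by luciferase luminescence, measures acute cytotoxicity after 24 h compound exposure of lymphoblastoid LYMP2-014 cells (2500/well, 37 C). Concentration-response data fitted to the Hill equation for AC50.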

Experiment [10] addresses Vitamin D3 receptor (Homo sapiens) (UniProt P11473). The experiment in a line: qHTS assay for small molecule antagonists of vitamin D receptor signaling (AID 588541; calls by dose curve;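 note: receptor activated by calcitriol during compound treatment; % is set by controls: 0 for no effect and ±100 for the full control effect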). The settings on record: HEK293T VDR-UAS-bla, beta-lactamase ratio, antagonist mode; series mostly up to 76.7 µM. In a few lines:
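VDR-UAS-bla HEK293T cells (2000/well, 2% charcoal-stripped FBS) were treated with titrated compounds plus 1-alpha,25-dihydroxyvitamin D3 (50 nM or 3 nM final) for 16 h at 37 C. CCF4 beta-lactamase fluorescence was read; Hill fits gave IC50.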

For experiment [11] the target is unchanged. The experiment in a line: qHTS assay for small molecule agonists of vitamin D receptor signaling (AID 588543; calls by dose curve;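 note: 0% = DMSO basal and 100% = reference agonist control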). The settings on record: HEK293T VDR-UAS-bla, beta-lactamase ratio, 16 h; series mostly up to 76.8 µM. In a few lines:
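GeneBLAzer VDR-UAS-bla HEK293T cells in 2% charcoal-stripped FBS medium were dosed with compound titrations for 16 h at 37 °C; CCF4 β-lactamase readout (405 nm ex, 460/530 nm em). EC50 and efficacy from Hill fits, normalized to 50 nM calcitriol (100%) and DMSO (0%).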

The target in experiment [12] is Voltage-gated inwardly rectifying potassium channel KCNH2 (Homo sapiens) (UniProt Q12809). Kind of experiment: qHTS Assay for Small Molecule Inhibitors of the Human hERG Channel Activity (AID 588834).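 Note: top concentration of the series differs between compounds; % is set by controls: 0 for no effect and ±100 for the full control effect; lower thallium flux fluorescence means stronger hERG block; nearly all actives have a fitted effect of over 50% in size.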 Conditions: U2OS BacMam hERG, FluxOR thallium flux fluorescence; series mostly up to 92.2 µM. In a few lines:
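In hERG-transduced U2OS cells, dye-loaded for 1 hr at room temperature in dark, test compounds incubated 10 min at 37 °C before thallium stimulation. AC50 values derived by Hill modelling of concentration-response.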

Experiment [13] in a line: qHTS assay for small molecule activators of the p53 signaling pathway (AID 651743; active = well fitted activation curve with a large enough effect in the signal ratio, not every such curve was filed as active; the % refers to the signal ratio; note: % of control where 0% means no effect). The settings on record: HCT-116 p53RE-bla, beta-lactamase FRET ratio, 16 h; activation: stronger effect = higher value. In a few lines:
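Agonist-mode quantitative HTS in HCT-116 cells carrying a p53-response-element beta-lactamase reporter; 16 h compound treatment at 37 C, then FRET substrate loading for 2 h at room temperature and fluorescence read.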

Experiment [14] in a line: qHTS assay for small molecule disruptors of the mitochondrial membrane potential - 1 hr assay (AID 651754; calls by dose curve; note: nearly all actives have a fitted effect of over 35% in size; note: potency is the fitted concentration of half-maximal effect). Conditions: series mostly up to 92.2 µM. In a few lines: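 Mitochondrial potential in living HepG2 cells after 1 hr compound treatment at 37C was read with Mito-MPS dye added for a further 30 min. Red aggregate and green monomer fluorescence were measured; loss of potential leaves dye as cytoplasmic monomers.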

Experiment [15] is described as follows: qHTS assay for small molecule agonists of the antioxidant response element (ARE) signaling pathway measured by Nrf2-dependant transcriptional activity - cell viability counter screen (AID 720653; active = well fitted curve in the direction sought with a large enough effect in the repeat runs; an effect the other way counts as inactive or inconclusive; note: % is set by controls: 0 for no effect and ±100 for the full control effect). The settings on record: ARE-bla HepG2 viability, CellTiter-Glo ATP luminescence, 16 h; stronger effect = lower value. In a few lines:
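ARE-bla HepG2 cells (2,000/well) rested 5 hrs at 37C/5% CO2, then exposed to compounds in DMSO for 16 hrs. Viability was read in the same wells as intracellular ATP by luminescence, 30 min at room temperature after reagent addition.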

The nature of experiment [16]: Cell Viability - Mesenchymal (AID 546).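 Note: cells exposed to compound for 40 hours before reading.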 Conditions: mesenchymal cells viability, qHTS; series mostly up to 91.7 µM. The gist of the method: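 In this qHTS cytotoxicity format, glomerulus-derived human mesenchymal kidney cells received compound for 40 hr, then luciferase-based ATP quantitation. Concentration-response data were fitted with the Hill equation.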
Experiment [17] can be described thus: Cellular Toxicity (caspase-3) Hek293 (AID 664).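 Note: cells exposed to compound for 16 h at 37 °C before readout.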 Conditions: HEK293 caspase-3 activation, DMSO = 0%, 100 µM tamoxifen = 100%; at 92.2 µM (top of the series). In a few lines:
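Concentration-response qHTS: caspase 3/7 activation measured by luminescent aminoluciferin substrate cleavage after 16 h compound exposure of Hek 293 cells. AC50 from Hill equation, with DMSO as basal and 100 uM tamoxifen as 100%.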

Experiment [18] addresses Peroxisome proliferator-activated receptor delta (Homo sapiens) (UniProt Q03181). The experiment in a line: qHTS assay for small molecule agonists of peroxisome proliferator-activated receptor delta signaling (AID 588534; calls by dose curve;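 note: 0% = DMSO basal wells and 100% = positive control agonist at 10 µM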). Conditions: HEK293T PPARdelta-UAS-bla, beta-lactamase ratio, 18 h; series mostly up to 76.7 µM. The gist of the method: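 Agonist-mode beta-lactamase reporter readout (CCF4 dye, 2 h at RT) after 18 h at 37 °C exposure to a titration; Hill-equation fitting gave EC50 and maximal response.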

The target in experiment [19] is Nuclear receptor ROR-gamma (Homo sapiens) (UniProt P51449). The experiment in a line: qHTS assay for small molecule antagonists of the retinoid-related orphan receptor gamma (ROR-gamma) signaling pathway (AID 651802). Note: nearly all actives have a fitted effect of over 60% in size. Note: potency is the fitted concentration of half-maximal effect. The settings on record: ROR-gamma antagonist cell reporter assay; series mostly up to 92.2 µM. The gist of the method:
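Luminescence (One-Glo, 30 min RT) measured 16 h after compound addition and doxycycline induction at 37C. Reporter: RORE-luciferase under TET-inducible ROR-gamma in CHO cells.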

The nature of experiment [20]: Cell Viability - LYMP2-026 (AID 989). Note: nearly all actives have a fitted effect of over 50% in size. Note: potency is the fitted concentration of half-maximal effect. The settings on record: LYMP2-026 lymphoblastoid cell viability, qHTS; series mostly up to 92.2 µM. In a few lines:
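Cytotoxicity read as ATP-dependent luminescence (CellTiter-Glo, 30 min room temperature) after 24 h compound treatment at 37 C. LYMP2-026 lymphoblastoid line seeded at 2500 cells/well; AC50 derived by standard Hill equation.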

Where “and” joins values, the source holds several entries; their conditions need not be identical. Identical values can stand only once. A number with no mark means an inactive call. Inconclusive results are not listed. Calls of active or inactive are those of the source. Unless noted, calls come from the whole dose curve; as a rule, active = well fitted curve in the direction sought with a large enough effect; inconclusive = small, poorly fitted or top-dose-only effect, or another doubt; inactive = no such curve, though single readings can be large; an effect the other way counts as inactive or inconclusive.

Chain of Vitamin D3 receptor (Homo sapiens) (P11473 whole entry, looked up): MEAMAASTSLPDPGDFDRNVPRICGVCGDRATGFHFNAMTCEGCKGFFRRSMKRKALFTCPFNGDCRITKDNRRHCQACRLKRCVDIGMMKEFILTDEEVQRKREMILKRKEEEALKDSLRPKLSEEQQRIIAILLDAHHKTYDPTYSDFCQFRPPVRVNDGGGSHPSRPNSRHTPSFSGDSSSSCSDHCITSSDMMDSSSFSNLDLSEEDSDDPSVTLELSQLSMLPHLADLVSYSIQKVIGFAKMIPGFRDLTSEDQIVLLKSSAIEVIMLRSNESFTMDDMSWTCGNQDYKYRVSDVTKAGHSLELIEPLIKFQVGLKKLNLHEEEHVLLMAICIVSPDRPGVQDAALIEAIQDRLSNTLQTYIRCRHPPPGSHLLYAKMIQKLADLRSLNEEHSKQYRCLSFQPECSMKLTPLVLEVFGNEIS
Chain of Nuclear receptor ROR-gamma (Homo sapiens) (P51449 whole entry, looked up): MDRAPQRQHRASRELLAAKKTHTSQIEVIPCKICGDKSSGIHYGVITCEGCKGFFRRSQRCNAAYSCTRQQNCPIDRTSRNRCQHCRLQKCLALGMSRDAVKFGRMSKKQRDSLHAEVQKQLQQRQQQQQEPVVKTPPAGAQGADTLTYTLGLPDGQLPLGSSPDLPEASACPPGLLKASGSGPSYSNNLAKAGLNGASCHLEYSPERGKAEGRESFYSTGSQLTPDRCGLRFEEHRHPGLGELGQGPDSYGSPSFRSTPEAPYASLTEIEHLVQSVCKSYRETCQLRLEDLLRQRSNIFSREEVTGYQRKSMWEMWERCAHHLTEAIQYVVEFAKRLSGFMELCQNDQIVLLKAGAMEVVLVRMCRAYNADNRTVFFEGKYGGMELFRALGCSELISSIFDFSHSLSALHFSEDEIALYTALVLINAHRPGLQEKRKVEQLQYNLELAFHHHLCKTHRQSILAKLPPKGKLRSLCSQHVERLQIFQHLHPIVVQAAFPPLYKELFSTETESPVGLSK
Chain of Peroxisome proliferator-activated receptor delta (Homo sapiens) (Q03181 whole entry, looked up): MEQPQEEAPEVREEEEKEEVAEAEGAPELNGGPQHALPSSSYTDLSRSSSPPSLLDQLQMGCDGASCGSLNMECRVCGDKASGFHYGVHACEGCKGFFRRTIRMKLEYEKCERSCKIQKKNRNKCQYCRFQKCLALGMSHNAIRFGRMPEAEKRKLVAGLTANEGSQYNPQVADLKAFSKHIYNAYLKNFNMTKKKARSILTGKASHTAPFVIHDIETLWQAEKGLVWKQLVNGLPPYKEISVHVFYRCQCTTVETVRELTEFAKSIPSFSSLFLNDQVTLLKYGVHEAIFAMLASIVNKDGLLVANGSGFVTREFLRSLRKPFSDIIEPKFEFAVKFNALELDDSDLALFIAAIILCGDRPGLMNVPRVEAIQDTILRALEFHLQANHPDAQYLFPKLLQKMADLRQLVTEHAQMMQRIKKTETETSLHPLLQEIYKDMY
Chain of Voltage-gated inwardly rectifying potassium channel KCNH2 (Homo sapiens) (Q12809 whole entry, looked up): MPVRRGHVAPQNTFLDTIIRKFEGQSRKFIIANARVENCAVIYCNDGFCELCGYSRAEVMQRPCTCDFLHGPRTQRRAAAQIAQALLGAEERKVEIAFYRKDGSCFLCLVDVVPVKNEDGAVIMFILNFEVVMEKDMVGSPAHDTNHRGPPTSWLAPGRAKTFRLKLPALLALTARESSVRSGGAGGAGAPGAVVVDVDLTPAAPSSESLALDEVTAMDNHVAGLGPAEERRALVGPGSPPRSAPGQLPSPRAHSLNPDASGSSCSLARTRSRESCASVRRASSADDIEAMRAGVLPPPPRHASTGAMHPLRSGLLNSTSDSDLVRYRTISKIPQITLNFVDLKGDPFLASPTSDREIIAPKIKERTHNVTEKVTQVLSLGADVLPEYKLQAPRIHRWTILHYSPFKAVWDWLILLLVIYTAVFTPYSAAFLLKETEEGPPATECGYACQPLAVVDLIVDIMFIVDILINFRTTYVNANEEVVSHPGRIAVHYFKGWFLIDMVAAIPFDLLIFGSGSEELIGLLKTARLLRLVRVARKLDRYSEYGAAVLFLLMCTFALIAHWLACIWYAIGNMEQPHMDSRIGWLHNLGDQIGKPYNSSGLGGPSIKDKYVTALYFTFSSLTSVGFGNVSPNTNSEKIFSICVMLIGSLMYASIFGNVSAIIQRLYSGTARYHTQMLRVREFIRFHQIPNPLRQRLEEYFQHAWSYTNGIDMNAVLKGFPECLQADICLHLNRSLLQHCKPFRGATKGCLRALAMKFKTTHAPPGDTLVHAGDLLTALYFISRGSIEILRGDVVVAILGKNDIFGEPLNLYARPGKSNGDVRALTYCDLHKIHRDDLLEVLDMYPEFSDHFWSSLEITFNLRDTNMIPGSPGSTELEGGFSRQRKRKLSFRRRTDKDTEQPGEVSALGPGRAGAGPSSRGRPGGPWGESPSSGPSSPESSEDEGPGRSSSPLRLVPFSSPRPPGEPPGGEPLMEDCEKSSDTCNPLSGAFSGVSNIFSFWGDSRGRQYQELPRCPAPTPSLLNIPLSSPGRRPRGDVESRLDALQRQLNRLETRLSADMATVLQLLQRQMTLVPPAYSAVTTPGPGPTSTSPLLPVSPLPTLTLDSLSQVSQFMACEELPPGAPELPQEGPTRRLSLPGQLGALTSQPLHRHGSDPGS

Take `Nc1ccc(-c2ccc(N)c(Cl)c2)cc1Cl`: the Potency in experiment [1] is above 92 µM; in experiment [2], 12.6 µM (active); in [14], 42.2 µM (active). Also, the molecule was called inactive in experiment [3], in experiment [4], in [5], in experiment [10] and in [11]. Besides, the Potency result in experiment [6], in experiment [7], in experiment [8], in [9] and in experiment [12] was “inactive” each time. Also, the activation in [13] is 14% and 23.3%. For the same molecule, the max response in experiment [15] is -14% and -8.08%.

Turning to `CCN(N=O)C(N)=O`, the Potency result in [2], in [16], in experiment [6], in [7], in [8] and in experiment [9] was “inactive” each time. Also, the Potency result in [12], in [14] and in [19] was “inactive” throughout. The outcome in experiment [3], in experiment [4], in [5], in experiment [18], in experiment [10] and in experiment [11] was inactive. Moreover, in experiment [17], the caspase-3 activation is 0.506%. Also, the activation in experiment [13] was 0.306%.

For the molecule `[C-]1=CC=CC1.[C-]1=CC=CC1.[Cl-].[Cl-].[Ti+4]`, in [2], the viability change, negative = cytotoxic is -81.6% (active). Moreover, the Potency entry in [16], in experiment [6], in [7] and in experiment [12] was “inactive” each time. Further, the molecule was called inactive in [3], in experiment [4], in experiment [5] and in experiment [11]. For the same molecule, the caspase-3 activation in [17] is 3.8%. The max response in [15] is -7.58%.

For `CN1CSC(=S)N(C)C1`, the Potency in [1] is above 92 µM; in experiment [8], 39.8 µM (active); in experiment [9], 15.8 µM (active); in experiment [20], 39.8 µM (active). Further, the viability change, negative = cytotoxic in experiment [2] was -83% (active). Also, the Potency entry in experiment [16], in [6], in experiment [12], in [14] and in [19] was “inactive” throughout. Further, the outcome in experiment [3], in experiment [4], in experiment [18], in experiment [10] and in experiment [11] was inactive. In addition, the activation in experiment [13] was 0.178% and -0.711%. Moreover, the max response in experiment [15] was -1.99% and -0.305%.

For `CCCCCCCCCCCOC(=O)c1ccccc1C(=O)OCCCCCCCCCCC`, the Potency in experiment [1] was above 92 µM. Also, the Potency result in [2], in experiment [6], in experiment [7], in [8], in experiment [9] and in [20] was “inactive” throughout. For the same molecule, the Potency entry in experiment [12], in experiment [14] and in experiment [19] was “inactive” throughout. Moreover, the outcome in [3], in [4], in [18], in experiment [10] and in [11] was inactive. Further, in [13], the activation is 2.34%. The max response in experiment [15] is 3.11%.

Take `Cl/C=C\Cl`: the Potency in experiment [1] was above 92 µM. Further, the Potency result in experiment [2], in [16], in [6], in experiment [7], in experiment [8] and in [9] was “inactive” throughout. The Potency result in [20], in experiment [12], in [14] and in [19] was “inactive” in each case. The call in [3], in experiment [4], in experiment [18], in [10] and in experiment [11] was inactive. For the same molecule, the caspase-3 activation in [17] is 0.708%. The activation in [13] is 1.35%. Moreover, the max response in experiment [15] is -3.68%.

With `C=CC(=O)OCCO`, the Potency in experiment [1] was above 92 µM. Moreover, the Potency result in experiment [16], in experiment [6], in experiment [7], in [20], in experiment [12] and in experiment [14] was “inactive” in each case. Moreover, the molecule was called inactive in experiment [3], in [4], in experiment [5], in experiment [10] and in [11]. Also, in [17], the caspase-3 activation is 2.01%. Besides, the activation in experiment [13] is 1.07%.

As to `O=[N+]([O-])c1cccc(CCl)c1`, the figures for the Potency in experiment [1] and in [19] were above 92 µM and 33.5 µM (active), respectively. Moreover, the Potency result in experiment [16], in [6], in [8], in [20], in experiment [12] and in experiment [14] was “inactive” in each case. Also, the result in experiment [4], in experiment [5], in experiment [10] and in [11] was inactive. In addition, the caspase-3 activation in experiment [17] was -1.48%. In addition, the max response in [15] is -3.2%.

Turning to `c1ccc2c(c1)-c1cccc3c1c-2cc1ccccc13`, in experiment [19], the Potency entry is “inactive”.
